JMJD2A Tudor = inhibitors of human JMJD2A Tudor domain; O75164; AlphaScreen JMJD2A-Tudor / H3K4me3 peptide binding; Potency, µM (doses to about 114 µM), for the others: at the highest dose activity change, negative = inhibition, actives largely listed as inhibitors; hit rate 4.4% among 390,000; note: % is set by controls: 0 for no effect and ±100 for the full control effect; nearly all actives have a fitted effect of over 50% in size
BAZ2B block = inhibitors of human BAZ2B bromodomain | Q9UIF8 | AlphaScreen BAZ2B-H3K14Ac peptide displacement | Potency, µM (highest dose often 114 µM), for inactives: top-dose activity change, negative = inhibition, usual class: inhibitors | hit rate 4.4% among 360,000 | AID 504333; note: % is set by controls: 0 for no effect and ±100 for the full control effect; nearly all actives have a fitted effect of over 60% in size
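Inhibition is scored as reduced AlphaScreen emission. The BAZ2B/b-H3(5-23)K14Ac complex (50 nM each) in PBS pH 7.4, 0.01% Tween-20 meets compound (up to 110 uM) for 30 min at RT before bead addition.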
G9a inh = inhibitors of human histone lysine methyltransferase G9a. Potency, µM (top dose mostly 102 µM), for the others: at the top dose activity, negative = inhibition, usual class: inhibitors. hit rate 8.8% among 350,000. G9a H3K9 monomethylation, AlphaScreen, 2 h. AID 504332. Q96KQ7; note: % is set by controls: 0 for no effect and ±100 for the full control effect; nearly all actives have a fitted effect of over 75% in size
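Chemiluminescent proximity detection of H3K9 monomethylation, read after 10 min bead incubation in the dark. Reaction: 20 nM G9a, 500 nM biotin-H3K9 peptide, 20 uM SAM cofactor, 2 h, room temperature, following 15 min enzyme-compound preincubation.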
HP1b binding inh = HP1-beta chromodomain-methylated histone interaction inhibition. P83916. AlphaScreen HP1-beta / biotin-H3K9me3 peptide binding. Potency, µM (series often up to 114 µM), without a hit: at the highest dose activity change, negative = inhibition, hits mostly inhibitors. hit rate 0.56% among 390,000. AID 540317; note: nearly all actives have a fitted effect of over 70% in size
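HP1-beta protein (50 nM final) preincubated 30 min at room temperature with biotinylated H3(1-18)K9me3 peptide (50 nM) in PBS pH 7.4, 0.01% Tween-20, then compound added for 30 min. AlphaScreen streptavidin donor/nickel chelate acceptor beads (10 ug/mL final), 30 min dark, luminescence read.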
GLS inhibitor = blocks human kidney-isoform glutaminase activity; GLS enzymatic activity, qHTS titration; Potency, µM (series often up to 45.5 µM), inactives show at the highest dose activity change, negative = inhibition, usual class: inhibitors; hit rate 0.21% among 410,000; note: % is set by controls: 0 for no effect and ±100 for the full control effect
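Two-point fluorescence kinetic (t0, 30 min RT) for hKGA; glutamate detected via glutamate oxidase–HRP–Amplex Red. Substrate: 1 mM L-glutamine solution; buffer 45 mM KH2PO4, pH 8.2.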
Active calls of the source: *; ! = not active in a repeat; [ ] = another dose, or the depositor's remark. An excerpt weighted towards active compounds, which were near 10% of everything screened. Calls come from the whole dose curve; as a rule, active = well fitted curve in the direction sought with a large enough effect; inconclusive = small, poorly fitted or top-dose-only effect, or another doubt; inactive = no such curve, though single readings can be large; an effect the other way counts as inactive or inconclusive. Potency is the fitted concentration of half-maximal effect.

Screening Nc1ccnn1C1CCNCC1 returned JMJD2A Tudor -17.3%, BAZ2B block 2.6%, G9a inh 22.4µM*, HP1b binding inh inconclusive and GLS inhibitor 0.7%.
Screening CCc1cccc(NC(=O)Cn2c(=O)oc3cc(S(=O)(=O)N4CCOCC4)ccc32)c1 returned JMJD2A Tudor -12.4%, BAZ2B block 23.1%, G9a inh -15.9%, HP1b binding inh 26.7% and GLS inhibitor 3.4%.
`COc1cc(N)ccc1Cc1ccc(N)cc1OC` gave JMJD2A Tudor 79.4µM*, G9a inh -20.5%[59 µM], HP1b binding inh -13.8% and GLS inhibitor -2.9%.
`Nc1c(C(=O)Nc2ccc(OC(F)(F)F)cc2)sc2nc3c(cc12)N1CCC3CC1` gave JMJD2A Tudor -21.3%, BAZ2B block 2.9%, G9a inh -0.1%[59 µM], HP1b binding inh 68.8% and GLS inhibitor -4.5%.
O=C(O)c1ccccc1S was read as BAZ2B block 2.8%, G9a inh 39.8µM* and GLS inhibitor -0.1%.
Screening CCN1C(=O)/C(=C/c2ccc3c(c2)CCN3CCCCl)C(=O)NC1=S returned JMJD2A Tudor 35.5µM*, BAZ2B block 39.8µM*, G9a inh inconclusive, HP1b binding inh inconclusive and GLS inhibitor 1.3%.
`NC1CCc2cc(O)c(O)cc2C1` (centres undefined) gave JMJD2A Tudor 11.2µM*, BAZ2B block -4.0%, G9a inh 1.5µM*, HP1b binding inh inconclusive and GLS inhibitor inconclusive.
`N#C/C(=C/c1ccc(O)c(O)c1)C(N)=S` gave G9a inh 7.52µM*.
For Cc1ccc(N2C(=O)/C(=C/c3ccc(CN(CCC#N)S(C)(=O)=O)o3)C(=O)NC2=S)cc1C the results were BAZ2B block 39.8µM* and G9a inh 8.91µM*.
For CN1CCN(c2ccc([N+](=O)[O-])c(Sc3ccccn3)c2)CC1 the results were JMJD2A Tudor -17.3%, BAZ2B block -17.7%, G9a inh -0.4%, HP1b binding inh 8.3% and GLS inhibitor -7.8%.
`Cn1c(=O)oc2cc(S(=O)(=O)N3CCCC(C(=O)N4CCN(c5ccc(Cl)cc5)CC4)C3)ccc21` (centres undefined) gave JMJD2A Tudor -11.9%, BAZ2B block -3.1%, G9a inh 1.7%[59 µM], HP1b binding inh 41.8% and GLS inhibitor 7.2%.
For CNC(C)[C@@H](O)c1ccc(O)cc1 (some centres undefined) the results were G9a inh -10.1%[12.7 µM] and GLS inhibitor 13.6%.
CN1CC[C@@]2(C)c3cc(OC(=O)Nc4ccccc4)ccc3N(C)[C@@H]12 was read as G9a inh 15.8µM*.
For C=CCN1C(=O)/C(=C/c2cc(C)n(-c3cccnc3)c2C)C(=O)NC1=S the results were JMJD2A Tudor -12.5%, BAZ2B block -38.7%, G9a inh inconclusive, HP1b binding inh 4.1% and GLS inhibitor inconclusive.
CCOP(=O)(OCC)C1(O)C(=O)Nc2ccc(Br)cc21 (centres undefined) was read as JMJD2A Tudor -11.2%, BAZ2B block -5.1%, G9a inh 17.8µM*, HP1b binding inh 20.7% and GLS inhibitor -10.3%.
Screening O=C(O)c1cn(Cc2ccccc2)nc1-c1ccccc1 returned JMJD2A Tudor -9.6%, BAZ2B block -17.2%, G9a inh 6.5%, HP1b binding inh 33.3% and GLS inhibitor 21.8%.
Screening CCOC(=O)c1c(C)[nH]c(C)c1S(=O)(=O)NCC(=O)N1CCN(c2cc(Cl)ccc2C)CC1 returned JMJD2A Tudor inconclusive, BAZ2B block inconclusive, G9a inh inconclusive, HP1b binding inh 5.4% and GLS inhibitor -14.7%.
For C=C(C)[C@H]1Cc2c(ccc3c2O[C@@H]2COc4cc(OC)c(OC)cc4[C@@H]2C3=O)O1 the results were G9a inh 10.3%[12.7 µM] and GLS inhibitor -13.0%.
`CCCCC/C=C\C/C=C\C/C=C\C/C=C\CCCC(=O)NCC(=O)O` gave G9a inh 11.9µM*! and GLS inhibitor -2.2%[4 µM].
Screening COc1ccc(CN2Cc3cc(N4CCCCC4)ccc3-n3nncc3C2)cc1 returned GLS inhibitor 26.0%.
Cc1cccc(N(CC(=O)NCCSc2ccc(Cl)cc2)S(=O)(=O)c2ccccc2)c1C was read as JMJD2A Tudor 4.5%, BAZ2B block -1.3%, G9a inh -49.8%[59 µM], HP1b binding inh 40.6% and GLS inhibitor 2.1%.
For CCCN1CCCC2Cc3[nH]ncc3CC21 (centres undefined) the results were G9a inh 50.1µM*.
`COc1ccc(CN2CCN(Cc3ccccc3F)CC2)cc1` gave JMJD2A Tudor 3.16µM*, BAZ2B block 17.8µM*, G9a inh 3.98µM*, HP1b binding inh 17.8µM* and GLS inhibitor -10.3%.
`Oc1ccccc1-c1ccccc1` gave G9a inh 20.7%[59 µM] and GLS inhibitor -7.1%.
c1cncc(C2CCCCN2Cc2ccc3c(c2)OCO3)c1 (centres undefined) was read as JMJD2A Tudor -33.1%, BAZ2B block inconclusive, G9a inh 79.4µM*, HP1b binding inh 0.6% and GLS inhibitor 0.2%.
Screening Cc1noc(C)c1C(=O)N1CCC[C@@]2(CCN(CC(C)C)C2)C1 returned G9a inh -0.2%[12.7 µM].
For O=C(Nc1cccc(F)c1)N1CCCC2(CCN(C(=O)Oc3ccccc3)CC2)C1 the results were G9a inh 2.9%[12.7 µM].
`NC1=N[C@H](O)[C@H]2C3O[C@]4(O)O[C@H](C(O)[C@@]2(N1)[C@@H]4O)C3(O)CO` (some centres undefined) gave G9a inh 1.6%[59 µM].
For C[N+]1([O-])CCC[C@@H]1c1cccnc1 (some centres undefined) the results were G9a inh 32.4%[59 µM].
COc1ccc(C(=O)CC2(CC(=O)c3ccc(OC)cc3)C(=O)N(C)C(=O)N(C)C2=O)cc1 was read as JMJD2A Tudor -4.3%, BAZ2B block 1.1%, G9a inh 39.8µM*, HP1b binding inh 37.2% and GLS inhibitor 1.5%.
For Cc1ccc(-n2sc3ccccc3c2=O)cc1 the results were JMJD2A Tudor 7.08µM*, BAZ2B block 7.94µM*, G9a inh 1.12µM*, HP1b binding inh inconclusive and GLS inhibitor inconclusive.
